Only some compounds are listed: those with a hit (about 6.4% of all), similar ones and a draw of the others.
RORgamma inh = inhibitors of mouse ROR gamma transcriptional activity. Drosophila S2 Gal4-RORgamma UAS-luciferase reporter, 20 h. 310,000 tested, 5.4% active. Potency, µM (doses to about 53.6 µM), without a hit: top-dose activity change, negative = inhibition, actives largely listed as inhibitors. AID 2551; also: nearly all actives have a fitted effect of over 60% in size
Target sequence (P51450 whole entry, looked up, the tested form may be a part): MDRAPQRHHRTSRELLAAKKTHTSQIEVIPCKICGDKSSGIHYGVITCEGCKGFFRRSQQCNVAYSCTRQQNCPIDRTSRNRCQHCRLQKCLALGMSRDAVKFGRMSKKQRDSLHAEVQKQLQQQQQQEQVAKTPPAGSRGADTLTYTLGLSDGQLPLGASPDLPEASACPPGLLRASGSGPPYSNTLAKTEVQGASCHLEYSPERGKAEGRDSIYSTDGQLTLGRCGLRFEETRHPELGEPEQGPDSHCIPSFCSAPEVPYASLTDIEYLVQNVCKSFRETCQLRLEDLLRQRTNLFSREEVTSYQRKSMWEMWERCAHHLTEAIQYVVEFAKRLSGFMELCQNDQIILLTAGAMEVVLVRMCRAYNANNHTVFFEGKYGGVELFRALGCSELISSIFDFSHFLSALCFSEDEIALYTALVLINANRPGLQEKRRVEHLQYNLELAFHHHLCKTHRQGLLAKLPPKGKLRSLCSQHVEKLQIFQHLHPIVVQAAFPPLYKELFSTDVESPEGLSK
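ROR gamma transcriptional activity was tracked as Gal4-UAS luciferase output in stably transfected Drosophila Schneider cells, with compound added 1 hr before 700 uM copper sulfate induction and a 20 hr ambient-temperature incubation.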
VP16 counter = Gal4-VP16 reporter inhibition counter-screen; Drosophila S2 Gal4-VP16 UAS-luciferase, luminescence, 20 h; Potency, µM (top dose mostly 53.6 µM), without a hit: top-dose activity, negative = inhibition, hits mostly inhibitors; 310,000 tested, 3.5% active;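 also: Gal4-VP16 expression switched on by copper sulfate through the metallothionein promoter; nearly all actives have a fitted effect of over 50% in size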
Luc counter = counter-screen: inhibitors of Kinase-Glo firefly luciferase. Q27757. Kinase-Glo luciferase, ATP luminescence, 8 min. Potency, µM (doses to about 38.3 µM), for inactives: at the top dose activity change, negative = inhibition, hits mostly inhibitors. 200,000 tested, 0.28% active. AID 1379; also: nearly all actives have a fitted effect of over 60% in size
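Luminescence was the read-out, taken after 8-minute incubation at ambient temperature. Luciferase turned over luciferin with 10 uM ATP in imidazole pH 7.2 buffer containing KCl, MgCl2, Tween 20 and BSA.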
* hit, by the source's call; [ ] = remark or other dose. Calls follow the shape of the dose curve; as a rule, active = well fitted curve in the direction sought with a large enough effect; inconclusive = small, poorly fitted or top-dose-only effect, or another doubt; inactive = no such curve, though single readings can be large; an effect the other way counts as inactive or inconclusive. % is scaled to controls: 0 for no effect and ±100 for the full control effect; potency is read from the fitted curve at half-maximal effect.

COc1cc(/C=N/NC(=O)c2ccc(F)cc2)ccc1OC(=O)c1ccco1 was read as RORgamma inh 13µM*, VP16 counter -4% and Luc counter -3%.
`Cc1nnc(SC(C)C(=O)Nc2ccc(Cl)cn2)n1Cc1ccccc1` (centres undefined) gave RORgamma inh 9%, VP16 counter -1% and Luc counter -2%.
`COc1ccc(CNCC(=O)Nc2cc(C)nn2-c2nc(C)cc(C)n2)cc1OC` gave RORgamma inh -12% and VP16 counter -1%.
`O=C(O)CN=C(NS(=O)(=O)c1ccccc1)c1ccccc1` gave RORgamma inh 4%, VP16 counter 5% and Luc counter 2%.
`Cc1ccc(-c2n[nH]c(=S)c3ccccc23)cc1` gave RORgamma inh 31%, VP16 counter 2% and Luc counter 1%.
`CC1Cc2cc(/C(O)=C3/C(=O)C(=O)N(CCN4CCOCC4)C3c3ccc([N+](=O)[O-])cc3)ccc2O1` (centres undefined) gave RORgamma inh 14% and VP16 counter 0%.
`Cc1nc(C)c(-c2csc(Nc3ncccc3C)n2)s1` gave RORgamma inh -31% and VP16 counter -21%.
Screening COc1ccc(OC/C(O)=C(\C#N)c2nc3ccccc3[nH]2)cc1 returned RORgamma inh -36%, VP16 counter -2% and Luc counter 0%.
For CCOC(=O)N1CCN(C(=O)CCCCCn2c(=S)[nH]c3cc4c(cc3c2=O)OCO4)CC1 the results were RORgamma inh -30%, VP16 counter -4% and Luc counter -2%.
For Cc1cnc(CNc2nc(-c3ccc(C(=O)N(C)C)cc3)nc3ccccc23)cn1 the results were RORgamma inh inconclusive, VP16 counter inconclusive and Luc counter -30%.
For CCOC(=O)c1cc(C)nn1-c1nc(Cl)cc(OC)n1 the results were RORgamma inh 2%, VP16 counter -4% and Luc counter -6%.
For Cc1ccc(-c2csc(N(CCCN(C)C)C(=O)c3ccco3)n2)cc1 the results were RORgamma inh 0.63µM*, VP16 counter 3.5µM* and Luc counter -1%.
Screening Cn1c(CCNS(=O)(=O)c2ccccc2)nnc1SCc1cccnc1 returned RORgamma inh 1% and VP16 counter -2%.
Screening O=c1c(O)c(-c2ccc3c(c2)OCO3)oc2ccccc12 returned RORgamma inh 6.3µM*, VP16 counter 11µM* and Luc counter -6%.
Screening Cc1ccc(CC(=O)N2CCN(c3ccc([N+](=O)[O-])cc3)CC2)cc1 returned RORgamma inh inconclusive and VP16 counter 35µM*.
`COc1ccc2nc(NC(=S)N(C)C)sc2c1` gave RORgamma inh 29%, VP16 counter -27% and Luc counter -5%.
Cc1cccc(NC(=S)N(CCN2CCOCC2)Cc2ccccc2F)c1 was read as RORgamma inh 13µM*, VP16 counter -69% and Luc counter 6%.
`Cc1cc(C(=O)COC(=O)Cc2n[nH]c(=O)c3ccccc23)c(C)n1-c1ccc2c(c1)OCO2` gave RORgamma inh -19%, VP16 counter 18µM* and Luc counter 3%.
For COc1cccc(C(=O)NC2CCN(CC(=O)Nc3ccccc3Cl)CC2)c1 the results were RORgamma inh 18% and VP16 counter 6%.
COc1ccccc1NS(=O)(=O)c1ccc(N/N=C/C=C/c2ccccc2[N+](=O)[O-])c([N+](=O)[O-])c1 was read as RORgamma inh 5%, VP16 counter -1% and Luc counter -3%.
For COc1cccc([C@@H]2Oc3ccc(OC)cc3C[C@H]2OC(=O)NCc2ccco2)c1 the results were RORgamma inh 19%, VP16 counter -10% and Luc counter 0%.
`CN(C(=O)COC(=O)C1CCN(S(=O)(=O)c2cccs2)CC1)c1ccccc1` gave RORgamma inh -23% and VP16 counter -2%.
Screening COc1ccc(-c2nc3cnc(N(C)C)nc3n(CCc3ccccc3)c2=O)cc1 returned RORgamma inh 2%, VP16 counter -11% and Luc counter -6%.
Cc1cccc(NC(=S)N2CCCCC2)c1 was read as RORgamma inh inconclusive, VP16 counter 18µM* and Luc counter 4%.
`C/C(=N/O)c1ccc2cc(Br)c3ccccc3c2c1` gave Luc counter -3%[7.66 µM].
CCN(CC)S(=O)(=O)c1ccc(N/N=C/c2cc(OC)ccc2O)nc1 was read as RORgamma inh 4.5µM*, VP16 counter 11µM* and Luc counter 2%.
`CC(=O)CSc1cc(C)nc2c(-c3ccccc3)c(C)nn12` gave RORgamma inh inconclusive and VP16 counter -17%.
`Cc1noc(NS(=O)(=O)c2ccc(NC(=O)c3nn(-c4ccccc4)ccc3=O)cc2)c1C` gave RORgamma inh 1% and VP16 counter -3%.
CCCC[C@]12Cc3cc(C#N)ccc3C(O1)c1c(cc(C)n(-c3ccccc3)c1=O)O2 was read as RORgamma inh 2%[10 µM] and VP16 counter -5%[10 µM].
`COc1ccc(C(C(=O)NC(C)(C)C)N(CCC(C)C)C(=O)CCC(=O)Nc2cc(C)on2)cc1` (centres undefined) gave RORgamma inh 10% and VP16 counter 13%.
Screening COCCn1c(=O)c(CCc2ccccc2)nc2cnc(Nc3cccc(OC)c3)nc21 returned RORgamma inh 3%, VP16 counter -3% and Luc counter 0%.
C=CCNC(=S)Nc1sc2c(c1C#N)CCCC2 was read as RORgamma inh 11µM*, VP16 counter 2% and Luc counter -1%.
Screening FC(F)(F)c1cc(CCN2C(=S)NC[C@@H]2CC2CCCCC2)cc(C(F)(F)F)c1 returned RORgamma inh 2.2µM* and VP16 counter 6.3µM*.
Screening Oc1c(Br)cc(Br)c2cccnc12 returned RORgamma inh 0.28µM*, VP16 counter -72% and Luc counter -3%.
Cc1cc(S(=O)(=O)NC2CC(C)(C)NC(C)(C)C2)c(Cl)cc1Cl was read as RORgamma inh -16% and VP16 counter -13%.
Screening Cc1cc(-c2cc(C(=O)NCc3ccccc3)on2)nc(S(C)(=O)=O)n1 returned RORgamma inh 5µM* and VP16 counter inconclusive.
For Cc1cccc(NC(=O)C2C3C=CC(O3)C2C(=O)O)c1 (centres undefined) the results were RORgamma inh -26% and VP16 counter 6%.
CCC(C)Nc1nc2c(c(=O)n(C)c(=O)n2C)n1Cc1ccc(F)cc1 (centres undefined) was read as RORgamma inh 13%, VP16 counter 4% and Luc counter 3%.
`O=NN(CCCl)C(=O)NC1CCCCC1` gave RORgamma inh 13% and VP16 counter -9%.
For O=C(Cc1ccc(Br)c2ccccc12)N/N=C/c1ccccn1 the results were RORgamma inh 7.9µM*, VP16 counter -19% and Luc counter -4%.

Source: PubChem (National Center for Advancing Translational Sciences (NCATS))
